“And” between values parts separate entries of the source, which are not always exact repeats. Identical values can stand only once. Screen size: about 290,000 compounds; about 3,000 (1%) were called active. How the calls were made is not given here. The list comes from a sample in which actives are over-represented; it also holds similar structures and randomly drawn compounds.
Molecular target: Polyadenylate-binding protein 1 (Homo sapiens) (UniProt P11940)
Assay: PABP poly(A) RNA binding inhibitors, primary screen, biochemical, fluorescence polarization, uHTS (AID 2014);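 further: calls also rest on retests at 20 µM and on dose response follow-up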
Conditions: stronger effect = higher value

Polyadenylate-binding protein 1 (Homo sapiens), sequence (P11940 whole entry, looked up): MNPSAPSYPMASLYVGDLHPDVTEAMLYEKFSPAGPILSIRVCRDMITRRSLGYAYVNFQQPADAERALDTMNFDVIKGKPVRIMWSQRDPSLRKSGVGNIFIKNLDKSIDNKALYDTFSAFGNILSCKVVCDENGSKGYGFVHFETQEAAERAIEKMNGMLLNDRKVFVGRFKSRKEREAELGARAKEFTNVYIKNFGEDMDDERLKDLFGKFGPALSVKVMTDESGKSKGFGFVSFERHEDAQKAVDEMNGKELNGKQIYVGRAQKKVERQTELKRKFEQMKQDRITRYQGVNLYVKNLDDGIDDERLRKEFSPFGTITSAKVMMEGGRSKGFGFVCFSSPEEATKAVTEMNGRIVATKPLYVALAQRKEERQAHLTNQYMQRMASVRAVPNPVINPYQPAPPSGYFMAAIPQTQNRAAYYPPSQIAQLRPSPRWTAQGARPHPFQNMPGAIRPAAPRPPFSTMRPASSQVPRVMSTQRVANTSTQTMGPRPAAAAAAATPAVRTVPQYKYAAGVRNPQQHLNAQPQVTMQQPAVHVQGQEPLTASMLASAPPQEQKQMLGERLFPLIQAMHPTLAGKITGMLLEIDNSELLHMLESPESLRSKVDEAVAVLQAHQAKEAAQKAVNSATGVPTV

Row | Compound | inhibition (at 35 µM) | inhibition (confirmation repeats, at 20 µM)
1 | Cc1ccc2c(c1)N(CC(=O)N1CCOCC1)C(=O)CO2 | 2.5% (inactive) | 
2 | O=C(NCc1cccc(C(F)(F)F)c1)c1cccc(S(=O)(=O)N2CCN(Cc3ccccc3)CC2)c1 | -3.2% (inactive) | 
3 | CCOc1ccc(-n2cnnn2)cc1S(=O)(=O)N1CCC(C)CC1C (stereo not given) | 74.4% (active) | 87.6%
4 | Cc1c(CC(=O)NCCCCCC(=O)O)c(=O)oc2cc3occ(-c4ccccc4)c3cc12 | 15.4% (inactive) | 
5 | Cc1ccc(CNC(=O)CCN2C(=O)[C@@H]3Cc4ccccc4CN3C2=O)cc1 | 10.4% (inactive) | 
6 | Cc1nc(N)nc(SCc2ccc([N+](=O)[O-])cc2)c1N | 7.3% (inactive) | 
7 | O=C(Nc1cccc([N+](=O)[O-])c1)N1CCc2ccccc2C1 | -6.2% (inactive) | 
8 | COc1cc(NC(=O)CSc2ccc(-c3cccnc3)nn2)cc(OC)c1 | 15.1% (inactive) | 
9 | CC1CCCCC1NC(=O)CCS(=O)(=O)c1ccc2c(c1)NC(=O)CO2 (stereo not given) | 3.9% (inactive) | 
10 | O=C(CCc1nnc2ccc(NCCCN3CCCC3=O)nn12)NCc1ccccc1Cl | 2.5% (inactive) | 
11 | O=C(O)c1ccc(OCC2CCCO2)cc1 (stereo not given) | 6.4% (inactive) | 
12 | COc1ccc(-c2csc(Cc3nc(O)cs3)n2)cc1 | 70.4% (active) | 52.3%
13 | Cc1cc(NC(=O)c2ccc(F)cc2)ccc1NC(=O)c1ccco1 | 1.1% (inactive) | 
14 | O=C(CCCN1CCc2[nH]c3ccc(F)cc3c2C1)c1ccc(F)cc1 | -1.4% (inactive) | 
15 | Cc1cccc(C(=O)NNC(=O)CSc2nnc(C(C)C)n2C)c1 | 0.1% (inactive) | 
16 | COc1ccc(C(=O)NCCNc2ccc([N+](=O)[O-])cn2)cc1 | -2.9% (inactive) | 
17 | COCc1cc(C)n(CC(=O)NCC2CCCO2)c(=O)c1C#N (stereo not given) | -1.9% (inactive) | 
18 | CCOc1cnc(C(=O)NNC(=O)c2ccccc2Br)o1 | 12.8% (active) | 95.2%
19 | COC(=O)c1cnn2c(C(F)(F)F)cc(-c3ccco3)nc12 | 23.9% (inactive) | 
20 | Cc1ccnc(N2C(=O)c3ccc([N+](=O)[O-])cc3C2=O)c1 | 47.5% (inactive) | 
21 | COC(=O)c1cc(NS(=O)(=O)c2ccc3c(c2)c(=O)n(C)c(=O)n3C)cc(C(=O)OC)c1 | 3.8% (inactive) | 
22 | O=C(CCN1C(=O)[C@@H]2Cc3ccccc3CN2C1=O)NCc1ccccc1 | 1.7% (inactive) | 
23 | O=C(O)C(c1ccccc1)N1C(=O)/C(=C\c2ccc(-c3cccc(Cl)c3)o2)SC1=S (stereo not given) | 76% (active) | 126%
24 | O=C(CCN1CCCO1)N1CCCC(N2CCN(c3cccc(C(F)(F)F)c3)CC2)C1 (stereo not given) | -17.5% (inactive) | 

Row | Compound | inhibition (at 35 µM) | inhibition (confirmation repeats, at 20 µM)
25 | CCOc1ccccc1NC(=O)Cc1cccs1 | 4.2% (inactive) | 
26 | Cc1cc(=O)[nH]c(SCc2cccc(F)c2)n1 | -3.3% (inactive) | 
27 | COc1ccc(-c2csc(NC3OC(=O)c4ccccc43)n2)cc1 (stereo not given) | -0.5% (inactive) | 
28 | COC(=O)c1c(NC(=O)c2c(Cl)cnn2C)sc(C)c1C | -5.8% (inactive) | 
29 | CCOC(=O)c1ccccc1NC(=O)COC(=O)CCC(=O)N1CCOCC1 | -1.1% (inactive) | 
30 | CCn1cc(C(=O)N2CC(C)CC(C)C2)c(=O)c2cc(S(=O)(=O)N3CCCC3)ccc21 (stereo not given) | -11.3% (inactive) | 
31 | CCN(CC)c1ccc2cc(C(N)=O)/c(=N\NC(=O)c3ccncc3)oc2c1 | 1.8% (inactive) | 
32 | Cc1ccc(/C=C/C(=O)Nc2cc(S(=O)(=O)N3CCCCCC3)ccc2OCC(F)(F)F)o1 | -0.3% (inactive) | 
33 | O=C(CN1CCC(O)(c2cccc(C(F)(F)F)c2)CC1)NCCc1ccccc1 | -5% (inactive) | 
34 | CC(=O)Cn1cnc2c(cnn2-c2ccccc2)c1=O | -4.8% (inactive) | 
35 | CN(C(=O)c1cccc(OC2CCN(S(=O)(=O)N(C)C)CC2)c1)C1CCOC1 (stereo not given) | 17.8% (inactive) | 
36 | O=C(N/N=C/c1c(Cl)[nH]c2ccccc12)c1sc2ccccc2c1Cl | -2.8% (inactive) | 
37 | C=CCn1c(SCc2ccccc2)nc2c1c(=O)[nH]c(=O)n2C | -1.9% (inactive) | 
38 | Cn1c(CCc2ccccc2)nnc1SCC(N)=O | -5.2% (inactive) | 
39 | COc1ccc(CCN(C)C(=O)C2CCCN(Cc3ccc(OC)c(OC)c3)C2)cc1OC (stereo not given) | 11.9% (inactive) and 7% (inactive) | 
40 | COc1ccc(C(=O)Nc2ccnn2C2CCN(Cc3ccncc3)CC2)cc1 | -4.2% (inactive) | 
41 | O=C1CC(N2CCN(c3ccc(F)cc3)CC2)C(=O)N1c1ccccc1 (stereo not given) | 48.8% (inactive) | 
42 | O=C1CCN(CCc2ccccc2)CCN1CCOc1ccccc1 | 7.2% (inactive) | 
43 | CC1CCCN(S(=O)(=O)c2ccc(-c3ccc(=O)[nH]n3)o2)C1 (stereo not given) | 3.3% (inactive) | 
44 | O=C(CCCN1C(=O)/C(=C/c2ccco2)SC1=S)Nc1ccccc1 | 17.5% (active) | 52.5%
45 | Cc1ccc(N2C(=O)C3C4C=CC(CC4)C3C2=O)cc1Cl (stereo not given) | 0.6% (inactive) | 
46 | CCOC(=O)C(C)Sc1nnc(CSc2nc3nc(C)cc(C)n3n2)o1 (stereo not given) | 2.5% (inactive) | 
47 | COCC(C)n1c(C)cc(C(=O)COc2ccc(C)nc2[N+](=O)[O-])c1C (stereo not given) | -2.1% (active) | 57.1%
48 | CC(=O)N1CCSc2ccc(S(=O)(=O)N3CCC(C)CC3)cc21 | 0% (inactive) | 

Row | Compound | inhibition (at 35 µM) | inhibition (confirmation repeats, at 20 µM)
49 | CCC(C)Cn1c(O)cc2nn(-c3nc4ccccc4s3)c(=O)c-2c1C (stereo not given) | 68.7% (active) | 
50 | O=C(NCCCN1CCOCC1)c1cc(-c2ccccc2F)no1 | -8% (inactive) | 
51 | Cc1ccc(N=C2NC(=O)/C(=C/C=C/c3ccco3)S2)cc1C | -2.9% (active) | 92%
52 | Cc1cccc(-c2nnc(SCC(=O)O)n2Cc2ccccc2)c1 | 0.6% (inactive) | 
53 | CCOC(=O)N1CCN(C(=O)COc2ccc(Br)cc2)CC1 | -4.7% (inactive) | 
54 | O=C(N/N=C/c1ccccc1O)/C(=C/c1ccccc1)CCO | -0.9% (inactive) | 
55 | Cc1ccc2nc3c(cc(C(=O)NCCc4ccccc4)c(=N)n3CC3CCCO3)c(=O)n2c1 (stereo not given) | 83.3% (active) | 
56 | COc1cccc(/C=C2/SC(=S)N(CC(=O)NC3C=CS(=O)(=O)C3)C2=O)c1 (stereo not given) | 8.2% (inactive) | 
57 | O=C(/C=C/c1ccc(Cl)cc1Cl)c1cccnc1 | -1% (inactive) | 
58 | CCN(CC(=O)NCc1cccs1)C(=O)c1cccc(S(=O)(=O)Nc2ccccc2OC)c1 | 60.4% (active) | 70.6%
59 | COc1ccc(C(=O)NC2=NCCS2)c(OC)c1 | -7.6% (inactive) | 
60 | COc1ccc2oc(=O)cc(CN3CCOCC3)c2c1 | 10.8% (inactive) | 
61 | COc1ccc(CNC(=O)CN(Cc2ccccc2Cl)C(=O)c2csnn2)cc1 | 4.9% (inactive) | 
62 | COc1ccccc1OC(C)C(=O)Nc1ccc(S(=O)(=O)Nc2nccs2)cc1 (stereo not given) | 4.4% (inactive) | 
63 | Cc1cc(C)cc(OCC(=O)NNC(=O)CCN2C(=O)c3ccccc3C2=O)c1 | 116% (active) | 74.1%
64 | CC(=O)c1cnc(SCC(=O)O)nc1C | 54.3% (active) | 68.8%
65 | CCOc1ccc(Br)cc1S(=O)(=O)N1CCC(C(=O)O)CC1 | -2.2% (inactive) | 
66 | CCCCCCn1cc(C(=O)O)c(=O)c2cc(F)c(N3CCCCC3)cc21 | -0.7% (inactive) | 
67 | COc1ccc(-c2nn(-c3ccccc3)cc2/C=C2/SC(=S)N(CCCC(=O)O)C2=O)c(C)c1 | 4.8% (inactive) | 
68 | Cc1ccc(S(=O)(=O)N(CC(=O)NCc2ccco2)c2ccccc2C)cc1 | 3% (inactive) | 
69 | Cc1c(-c2ccccc2)cn2c1-c1ccc(C)n1CC2 | 88.3% (active) | 
70 | COc1ccc(-c2oc3ncnc(NCCCO)c3c2-c2ccc(OC)cc2)cc1 | 7.6% (inactive) | 
71 | CCc1c(C)nc2cc(-c3cccs3)[nH]n2c1=O | 3.2% (inactive) | 
72 | Cc1ccc(C(=O)NC2CCN(C(=O)Nc3ccc(F)cc3)CC2)cc1 | 10.6% (inactive) | 

Row | Compound | inhibition (at 35 µM) | inhibition (confirmation repeats, at 20 µM)
73 | COc1ccc(NC(=O)CCN2C(=O)/C(=C/c3ccc4c(c3)OCO4)SC2=S)cc1 | 28.4% (inactive) | 
74 | NS(=O)(=O)c1ccc(NC(=S)N2CCCC2)cc1 | 28.2% (active) | 50.5%
75 | Cn1c2ccccc2c(=O)c2c(=O)n(Cc3ccco3)c(COc3ccccc3)nc21 | 1.9% (active) | 54.5%
76 | CN1C(=O)/C(=C\c2ccc(-c3ccccc3)o2)SC1=S | 19.8% (inactive) | 
77 | COc1cc(C(=O)N2CCN(C3CCC(C)CC3)CC2)cc(OC)c1OC (stereo not given) | 7.5% (inactive) | 
78 | COc1ccc(C(=O)NC(C)c2nccs2)cc1OC1CCN(C(C)C)CC1 (stereo not given) | 1.2% (inactive) | 
79 | O=Cc1cn(-c2ccccc2)nc1-c1ccccn1 | -6.6% (inactive) | 
80 | C=CCn1c(=O)c(C(=O)NCc2ccc3c(c2)OCO3)c(O)c2ccccc21 | -7.7% (inactive) | 
81 | CC(=O)NS(=O)(=O)c1ccccc1 | 8.1% (inactive) | 
82 | CN(C)CCCNC(=S)N1CCC(c2nc3ccccc3[nH]2)CC1 | -6% (inactive) | 
83 | Cc1ccc2c(cnn2C(=O)CCC(=O)NC2CCCC2)c1 | -2.1% (inactive) | 
84 | O=C(O)c1ccc2c(=O)n3c(nc2c1)/C(=C/c1ccc(OC(F)F)cc1OC(F)F)CC3 | 5.3% (inactive) | 
85 | O=C(OCc1ccc(-c2ccccc2)cc1)c1cccc(O)c1 | 10.5% (inactive) | 
86 | COc1ccc(C(CNCC(=O)Nc2ccccc2F)N(C)C)cc1 (stereo not given) | -7.5% (inactive) | 
87 | COc1ccc(-n2ncc3c2CC(C)(C)CC3NC(=O)CCc2c(C)noc2C)cc1 (stereo not given) | 9.7% (inactive) | 
88 | CC1CCN(S(=O)(=O)c2ccc3c(c2)n(C)c(=O)n3C)CC1 | -1.1% (inactive) | 
89 | CCC(=O)N1CCCc2ccccc21 | 59.1% (active) | 
90 | Cc1cc(Cl)c2oc(C(=O)NC(C)c3ccncn3)c(C)c2c1 (stereo not given) | -10% (inactive) | 
91 | CC1(C)Oc2ccc3ccc(=O)oc3c2/C(=C/NCCO)C1=O | 51.8% (active) | 
92 | Oc1c(Cl)cc(Cl)c(Cl)c1Cc1c(O)c(Cl)cc(Cl)c1Cl | -1.5% (active) | 84.7%
93 | CCCCCCc1cc2cc(-c3nnc(-c4ccccc4)o3)c(=O)oc2cc1O | 102% (active) | 
94 | Cc1cc(=O)oc(C)c1C(=O)NCc1ccc(F)cc1 | 28.4% (inactive) | 
95 | CCOC(=O)c1c(S(=O)(=O)Nc2ccc(CN3CCC(C)CC3)cc2)c(C)n(C)c1C | -2.2% (inactive) | 
96 | CCN1CCN(CCNC(=O)c2ccc(/C=C3/Sc4ccccc4N(Cc4cccc(C)c4)C3=O)cc2)CC1 | 60.2% (active) | 75.8%

— PubChem BioAssay AID2014 (Sanford-Burnham Center for Chemical Genomics, 2009)
